Sampled rows, rich in hits. Any-hit rate of the full collection: about 2.4%.
D2 PAM-1: HTS Assay for Positive Allosteric Modulators of the Human D2 Dopamine Receptor: Primary Screen for Potentiators; D(2) dopamine receptor (Homo sapiens), P14416; HEK293 T-REx D2, calcium flux, EC20 dopamine potentiation; potentiation, % at 10 µM; 340,000 tested, 0.34% active;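 active means potentiation over 3 SD above the plate norm, cut at about 30% in these data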
Target sequence (P14416 whole entry, looked up): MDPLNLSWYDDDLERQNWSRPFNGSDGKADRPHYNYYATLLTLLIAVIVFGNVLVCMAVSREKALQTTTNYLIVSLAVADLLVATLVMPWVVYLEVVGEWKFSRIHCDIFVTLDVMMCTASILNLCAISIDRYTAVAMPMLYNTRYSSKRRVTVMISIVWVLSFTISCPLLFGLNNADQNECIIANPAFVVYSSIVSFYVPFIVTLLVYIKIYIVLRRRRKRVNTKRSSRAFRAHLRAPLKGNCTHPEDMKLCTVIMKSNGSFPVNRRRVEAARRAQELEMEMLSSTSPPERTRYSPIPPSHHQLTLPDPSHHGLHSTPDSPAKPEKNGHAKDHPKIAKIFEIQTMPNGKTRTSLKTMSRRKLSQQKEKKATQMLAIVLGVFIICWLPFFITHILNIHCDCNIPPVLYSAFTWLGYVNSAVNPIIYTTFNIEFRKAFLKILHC
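Potentiation of an EC20 dopamine calcium response is measured in a force-coupled, tetracycline-inducible Hek293 Trex D2 line. Compound-only kinetic reads over 180 s flag agonists before dopamine addition.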
D2 ag-1: HTS Assay for Allosteric Agonists of the Human D2 Dopamine Receptor: Primary Screen for Agonists | HEK293 T-REx D2 cells, calcium flux agonist mode | 340,000 tested, 0.53% active | D(2) dopamine receptor (Homo sapiens), P14416 | activation, % at 2 µM | AID 485358, 2010;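 active means activation over 3 SD above normal in the single-dose calcium agonist read, cut at about 30% in these data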
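Calcium-flux readout, 1 cycle/sec over 180 s following compound pin transfer, in inducible HEK293 Trex D2 cells (force-coupled); dopamine controls included. Positive calcium responses during this window marked compounds as potential agonists.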
D2 ag-2: Beta-Arrestin HTS for Positive Allosteric Modulators of the Human D2 Dopamine Receptor: Agonists; D(2) dopamine receptor (Homo sapiens), P14416; DiscoveRx PathHunter D2 beta-arrestin, luminescence, 90 min; 100% = 57 uM dopamine signal; activation, % (test concentration not listed); 360,000 tested, 0.084% active; AID 624465, 2012; in the data active means activation above about 40%
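DiscoveRx PathHunter D2 beta-arrestin cells (2,100/well) attached overnight, then compound-stimulated 90 min at 37 C in HBSS/10 mM HEPES/0.1% Tween-20 buffer; beta-galactosidase complementation read by luminescence after 1 h at ambient temperature. Dopamine 57 uM final (EC100) as control.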
D2 antagonist: HTS Assay for Allosteric Antagonists of the Human D2 Dopamine Receptor: Primary Screen for Antagonists; D(2) dopamine receptor (Homo sapiens), P14416; HEK293 TREx D2 cells, calcium flux, dopamine EC80; inhibition, % at 10 µM; 340,000 tested, 2% active; AID 485344, 2010; in the data active means inhibition above about 30%; inactive means below that, where a call was filed
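Compounds are added to dye-loaded, induced HEK293 T-REx cells coupled to calcium release via D2; after a 3 min kinetic read an EC80 dopamine stimulus is given and fluorescence is recorded for 3 more min.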
D2 PAM-2: Beta-Arrestin HTS for Positive Allosteric Modulators of the Human D2 Dopamine Receptor: Potentiators; AID 624464, 2012; potentiation, % (concentration not given with the values); D(2) dopamine receptor (Homo sapiens), P14416; 360,000 tested, 0.23% active; DiscoveRx D2 beta-arrestin cells, luminescence, 90 min; 100% = 57 uM dopamine signal; in the data active means potentiation above about 50%
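PathHunter D2 cells, attached overnight at 37 deg C, received compound in DMSO plus dopamine at EC20 (50 nM final) for 90 min at 37 deg C. Beta-arrestin recruitment was read as luminescence after 1 h with detection reagent at ambient temperature.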
Large screens that a line does not name were inactive.

CCn1cc(CN2CCC(C(=O)Nc3ccc(Oc4cccnc4)cc3)CC2)c(C)n1	none
CCN(CC(=O)Nc1c(F)cccc1F)C(=O)C1COc2ccccc2O1 (stereo unspecified)	D2 antagonist 35.7
COCCNC(=O)CN1C(=O)COc2ccc(Cl)cc21	D2 antagonist 35
Cc1ccc(-n2c3nc(=O)n(C)c(=O)c-3cc3c(Cl)cccc32)c(C)c1	none (no result: D2 ag-2, D2 antagonist, D2 PAM-2)
COCCn1c(=S)[nH]c2cc(C(=O)N3CCN(c4cccc(Cl)c4)CC3)ccc2c1=O	none (no result: D2 PAM-1, D2 ag-1, D2 antagonist)
COc1cccc2cc(C(C)N(CCCN3CCOCC3)C(=S)Nc3ccc(C)c(C)c3)oc12 (stereo unspecified)	none
COc1ccc(CN2C(=O)C(NC(=O)c3ccccc3C)(C(F)(F)F)N=C2c2ccccc2)cc1 (stereo unspecified)	none (no result: D2 ag-2, D2 antagonist, D2 PAM-2)
COc1cc(/C=N/NC(=O)CC2(C)OCCCO2)ccc1OCc1ccc(Cl)cc1Cl	D2 antagonist 31
CCc1ccc(OCC(=O)N(Cc2ccco2)Cc2ccccc2Cl)cc1	none (no result: D2 ag-2, D2 antagonist, D2 PAM-2)
Cc1ccc(C(=O)NC2CCCC2)cc1S(=O)(=O)N1CCCCC1	D2 antagonist 32
COc1ccc(Cl)cc1NC(=O)CSc1nnc(COc2ccccc2)n1N	D2 antagonist 53.7
COc1ccccc1C1CCN(Cc2cccc3ccccc23)CC1	D2 antagonist 82
COc1cc(OC)c2c(C)cc(=O)oc2c1C(CCN1CCOCC1)c1ccc2c(c1)OCO2 (stereo unspecified)	none
CCCS(=O)(=O)Nc1cc(-c2cn3cccc(C)c3n2)ccc1C	none (no result: D2 ag-2, D2 antagonist, D2 PAM-2)
O=S(=O)(c1ccc(Br)cc1)c1nc(-c2ccco2)oc1SCc1ccccc1Cl	none (no result: D2 ag-2, D2 antagonist, D2 PAM-2)
CCC(Sc1nc2cc3c(cc2c(=O)n1CCCC(=O)NCc1ccc2c(c1)OCO2)OCO3)C(=O)NCCCOC (stereo unspecified)	none (no result: D2 ag-2, D2 antagonist, D2 PAM-2)
Cc1ccc2[nH]c(=O)c3cc(C(=O)N(C)c4ccc(Br)cc4)sc3c2c1	none (no result: D2 ag-1, D2 ag-2, D2 antagonist, D2 PAM-2)
CCC(C)[C@H](NC(=O)NC1CCN(Cc2ccccc2)CC1)C(=O)OC (stereo partly specified)	D2 antagonist 57
O=C(O)c1ccc2c(=O)n3c(nc2c1)/C(=C/c1ccc(C(F)(F)F)cc1)CC3	none
CC(Oc1ccc2ccc(=O)oc2c1)C(=O)NC(Cc1c[nH]c2ccc(O)cc12)C(=O)O (stereo unspecified)	D2 antagonist 44
COc1ccc(CN2CCN(Cc3cccc(Oc4ccccc4)c3)CC2)c(OC)c1OC	D2 antagonist 34
COc1ccc(-c2c(C)nn3c(N4CCN(c5ccccc5)CC4)cc(C)nc23)cc1OC	none (no result: D2 ag-2, D2 antagonist, D2 PAM-2)
Cc1ccc(Cl)cc1NC(=O)Cn1c(SCC(=O)NCc2ccccc2)nc2ccccc21	none (no result: D2 ag-1, D2 ag-2, D2 antagonist, D2 PAM-2)
Cc1ccc(NC(=O)c2cc([N+](=O)[O-])ccc2NCc2cccnc2)cc1	D2 antagonist 33
COCCCNC(=O)c1c[nH]c2ccc(S(=O)(=O)N3CCc4ccccc43)cc2c1=O	D2 PAM-1 38
COCCCn1c(=O)c2sccc2n2c(CCCC(=O)Nc3cc(C)cc(C)c3)nnc12	none (no result: D2 ag-2, D2 antagonist, D2 PAM-2)
O=C(Nc1cc(C(F)(F)F)ccc1-n1cncn1)c1ccc(F)cc1Cl	D2 antagonist 34.8
COc1ccccc1N1CCN(Cc2nc(-c3ccc(F)cc3)oc2C)CC1	D2 antagonist 80
O=[N+]([O-])c1nn(-c2cccc(Cl)c2)n(O)c1=NCc1cccnc1	D2 ag-2 inconclusive, D2 PAM-2 59
O=C(O)c1ccc(NS(=O)(=O)c2cc(C(=O)O)ccc2Br)cc1	D2 PAM-2 70
CCN1CCC(NC(=O)Nc2ccccc2C(=O)OC)CC1	none
COc1ccc(CN2COc3ccc4c(C)cc(=O)oc4c3C2)cc1	none (no result: D2 ag-2, D2 antagonist, D2 PAM-2)
Cc1ccc(CCNC(=O)c2ccc(CS(=O)(=O)c3ccccc3C)o2)cc1	D2 PAM-1 47
COc1ccc(C(=O)[C@H]2[C@H]3C(=O)N(c4ccccc4)C(=O)[C@H]3C3C=CC=NN32)cc1 (stereo partly specified)	D2 antagonist 43.1
Cc1ccc(NC(=S)NC2CCN(Cc3ccccc3)CC2)c(C)c1	D2 antagonist 46.9
O=C(/C=C/c1ccc2c(c1)OCO2)NCCSCc1c(Cl)cccc1Cl	D2 antagonist 34
CC(=O)N1CCc2cc(S(=O)(=O)NC(C(=O)Nc3ccc(C)cc3C)C(C)C)ccc21 (stereo unspecified)	none (no result: D2 ag-2, D2 antagonist, D2 PAM-2)
COc1ccc(N2CCC(CNS(=O)(=O)c3cccc(C(F)(F)F)c3)C2)cc1 (stereo unspecified)	D2 antagonist 38 (no result: D2 PAM-1)
Cc1cc(NC(=O)c2ccc(Cn3cc([N+](=O)[O-])cn3)o2)no1	none (no result: D2 PAM-1, D2 ag-1, D2 antagonist)
CC(=O)NC12CC3CC(C1)CC(C(=O)OCC(=O)Nc1c(F)cccc1F)(C3)C2	D2 antagonist 37
Fc1ccc(NC(=S)NC2CC3CCCC(C2)N3Cc2cccs2)cc1 (stereo unspecified)	none
COc1ccc(-n2cc(-c3ccccc3)c3c(N4CCOCC4)ncnc32)cc1	D2 ag-2 inconclusive, D2 PAM-2 62
Cc1ccc(NC(=O)C2CCC(CNS(=O)(=O)c3ccc4c(c3)CCCC(=O)N4)CC2)c(C)c1 (stereo unspecified)	none (no result: D2 ag-1, D2 ag-2, D2 antagonist, D2 PAM-2)
O=S(=O)(Nc1ccc(-c2ccc(N3CCCCC3)nn2)cc1)c1ccc(OC(F)(F)F)cc1	none (no result: D2 ag-2, D2 antagonist, D2 PAM-2)
O=C(CN1CCN(S(=O)(=O)c2ccc(Cl)cc2)CC1)Nc1ccc(F)cc1F	D2 antagonist 39
Cc1cccnc1NC1CCCCC1	none
COc1ccc(Cl)cc1C(=O)NCC(c1ccc(N(C)C)cc1)N1CCCC1 (stereo unspecified)	none (no result: D2 ag-2, D2 antagonist, D2 PAM-2)
CN1CCN(c2ccccc2NC(=O)COc2ccc(Cl)cc2)CC1	D2 antagonist 30.3
O=C(O)c1cccnc1C(=O)N1CCc2c([nH]c3ccccc23)C1C(F)(F)F (stereo unspecified)	none
CCc1ccc(-c2cc(C)no2)cc1S(=O)(=O)NC(C)Cc1ccco1 (stereo unspecified)	D2 PAM-1 84
Cc1c(-n2cc(C(=O)c3cc(F)ccc3O)cc(C#N)c2=O)c(=O)n(-c2ccccc2)n1C	none (no result: D2 PAM-1)
COc1ccc(C(=O)N/C(=C\c2cc(OC)c(OC)cc2[N+](=O)[O-])C(=O)NCCO)cc1	D2 antagonist 39
CCCCN1C(=O)C2C(C(=O)Nc3cccc(OC)c3)C3C=CC2(O3)C1C(=O)NC1CCCCC1C (stereo unspecified)	D2 antagonist 35.8
COc1cccc(CNC(=O)C2CCCCN2S(=O)(=O)c2ccc(F)cc2)c1 (stereo unspecified)	none (no result: D2 ag-2, D2 antagonist, D2 PAM-2)
CCCCN(CC)C(=O)c1nn(C)c2c1CSc1ccccc1-2	none (no result: D2 ag-2, D2 antagonist, D2 PAM-2)
CCc1nc(N2CCC3(CC2)OCCO3)c2nnn(Cc3ccccc3Cl)c2n1	D2 PAM-1 34
Cc1oc2cc3oc(=O)c(CCC(=O)NCCCC(=O)O)c(C)c3cc2c1C	D2 antagonist 33
COCCNC(=O)CCCn1c(SCc2ccccc2C)nc2c(sc3ccccc32)c1=O	none (no result: D2 ag-2, D2 antagonist, D2 PAM-2)
CSc1ccc(CN2CCC(CO)(CCOc3ccccc3)CC2)cc1	D2 antagonist 51
